# High-throughput results: PubChem BioAssay, National Center for Advancing Translational Sciences (NCATS)
# An excerpt weighted towards active compounds, which were near 8.7% of everything screened.
# G9a block – G9a (human) methyltransferase inhibition; Q96KQ7; G9a H3K9 monomethylation, AlphaScreen, 2 h; Potency, µM (highest dose often 102 µM), inactives show top-dose activity, negative = inhibition, usual class: inhibitors; actives 8.8% (n = 350,000); further: on the % scale 0 is the no-effect control and ±100 the full control effect; nearly all actives have a fitted effect of over 75% in size
#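 AlphaScreen read-out: biotin-H3K9 peptide (500 nM) methylation by 20 nM enzyme with 20 uM SAM, 2 h at room temperature after 15 min compound preincubation; anti-monomethyl H3K9 antibody plus donor/acceptor beads, 10 min dark.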
# Sfp inh – blocks B. subtilis Sfp PPTase activity; Q9F4F7; Biochemical Sfp PPTase activity, qHTS; AID 1490; Potency, µM, without a hit: largest response in the series, negative = inhibition, usual class: inhibitors; actives 3.5% (n = 310,000);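 further: the enzyme is Sfp with the accession as filed and its product quenches rhodamine fluorescence; 0% = enzyme reaction without inhibitor and -100% = no enzyme wells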
#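 Reaction rates are the 30-min fluorescence difference (ex 525, em 598 nm) in wells containing 15 nM Sfp, 5 uM rhodamine-CoA and 12.5 uM BHQ-2-YbbR at pH 7.6 with 10 mM MgCl2.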
# 12-LOX inh – inhibitors of human 12S-lipoxygenase ALOX12; purified 12hLO, xylenol orange hydroperoxide absorbance; Potency, µM (highest dose often 108 µM), for the others: at the top dose activity change, negative = inhibition, most hits filed as inhibitors; actives 1.1% (n = 580,000); AID 1671190; further: on the % scale 0 is the no-effect control and ±100 the full control effect
#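 Purified human 12hLO at 150 nM in 25 mM Hepes, 0.01% Triton X-100, pH 7.0, preincubated 15 min at room temperature with compound. Reaction started with 40 uM arachidonic acid, 30 min at room temperature. Hydroperoxide measured by Fe-xylenol orange, 573/405 nm absorbance ratio.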
# BAZ2B inh – BAZ2B (human) inhibition. Q9UIF8. AlphaScreen BAZ2B-H3K14Ac peptide displacement. Potency, µM (highest dose often 114 µM), for inactives: at the top dose activity change, negative = inhibition, hits mostly inhibitors. actives 4.4% (n = 360,000). AID 504333; further: on the % scale 0 is the no-effect control and ±100 the full control effect; nearly all actives have a fitted effect of over 60% in size
# Target sequence (Q9UIF8 whole entry, looked up): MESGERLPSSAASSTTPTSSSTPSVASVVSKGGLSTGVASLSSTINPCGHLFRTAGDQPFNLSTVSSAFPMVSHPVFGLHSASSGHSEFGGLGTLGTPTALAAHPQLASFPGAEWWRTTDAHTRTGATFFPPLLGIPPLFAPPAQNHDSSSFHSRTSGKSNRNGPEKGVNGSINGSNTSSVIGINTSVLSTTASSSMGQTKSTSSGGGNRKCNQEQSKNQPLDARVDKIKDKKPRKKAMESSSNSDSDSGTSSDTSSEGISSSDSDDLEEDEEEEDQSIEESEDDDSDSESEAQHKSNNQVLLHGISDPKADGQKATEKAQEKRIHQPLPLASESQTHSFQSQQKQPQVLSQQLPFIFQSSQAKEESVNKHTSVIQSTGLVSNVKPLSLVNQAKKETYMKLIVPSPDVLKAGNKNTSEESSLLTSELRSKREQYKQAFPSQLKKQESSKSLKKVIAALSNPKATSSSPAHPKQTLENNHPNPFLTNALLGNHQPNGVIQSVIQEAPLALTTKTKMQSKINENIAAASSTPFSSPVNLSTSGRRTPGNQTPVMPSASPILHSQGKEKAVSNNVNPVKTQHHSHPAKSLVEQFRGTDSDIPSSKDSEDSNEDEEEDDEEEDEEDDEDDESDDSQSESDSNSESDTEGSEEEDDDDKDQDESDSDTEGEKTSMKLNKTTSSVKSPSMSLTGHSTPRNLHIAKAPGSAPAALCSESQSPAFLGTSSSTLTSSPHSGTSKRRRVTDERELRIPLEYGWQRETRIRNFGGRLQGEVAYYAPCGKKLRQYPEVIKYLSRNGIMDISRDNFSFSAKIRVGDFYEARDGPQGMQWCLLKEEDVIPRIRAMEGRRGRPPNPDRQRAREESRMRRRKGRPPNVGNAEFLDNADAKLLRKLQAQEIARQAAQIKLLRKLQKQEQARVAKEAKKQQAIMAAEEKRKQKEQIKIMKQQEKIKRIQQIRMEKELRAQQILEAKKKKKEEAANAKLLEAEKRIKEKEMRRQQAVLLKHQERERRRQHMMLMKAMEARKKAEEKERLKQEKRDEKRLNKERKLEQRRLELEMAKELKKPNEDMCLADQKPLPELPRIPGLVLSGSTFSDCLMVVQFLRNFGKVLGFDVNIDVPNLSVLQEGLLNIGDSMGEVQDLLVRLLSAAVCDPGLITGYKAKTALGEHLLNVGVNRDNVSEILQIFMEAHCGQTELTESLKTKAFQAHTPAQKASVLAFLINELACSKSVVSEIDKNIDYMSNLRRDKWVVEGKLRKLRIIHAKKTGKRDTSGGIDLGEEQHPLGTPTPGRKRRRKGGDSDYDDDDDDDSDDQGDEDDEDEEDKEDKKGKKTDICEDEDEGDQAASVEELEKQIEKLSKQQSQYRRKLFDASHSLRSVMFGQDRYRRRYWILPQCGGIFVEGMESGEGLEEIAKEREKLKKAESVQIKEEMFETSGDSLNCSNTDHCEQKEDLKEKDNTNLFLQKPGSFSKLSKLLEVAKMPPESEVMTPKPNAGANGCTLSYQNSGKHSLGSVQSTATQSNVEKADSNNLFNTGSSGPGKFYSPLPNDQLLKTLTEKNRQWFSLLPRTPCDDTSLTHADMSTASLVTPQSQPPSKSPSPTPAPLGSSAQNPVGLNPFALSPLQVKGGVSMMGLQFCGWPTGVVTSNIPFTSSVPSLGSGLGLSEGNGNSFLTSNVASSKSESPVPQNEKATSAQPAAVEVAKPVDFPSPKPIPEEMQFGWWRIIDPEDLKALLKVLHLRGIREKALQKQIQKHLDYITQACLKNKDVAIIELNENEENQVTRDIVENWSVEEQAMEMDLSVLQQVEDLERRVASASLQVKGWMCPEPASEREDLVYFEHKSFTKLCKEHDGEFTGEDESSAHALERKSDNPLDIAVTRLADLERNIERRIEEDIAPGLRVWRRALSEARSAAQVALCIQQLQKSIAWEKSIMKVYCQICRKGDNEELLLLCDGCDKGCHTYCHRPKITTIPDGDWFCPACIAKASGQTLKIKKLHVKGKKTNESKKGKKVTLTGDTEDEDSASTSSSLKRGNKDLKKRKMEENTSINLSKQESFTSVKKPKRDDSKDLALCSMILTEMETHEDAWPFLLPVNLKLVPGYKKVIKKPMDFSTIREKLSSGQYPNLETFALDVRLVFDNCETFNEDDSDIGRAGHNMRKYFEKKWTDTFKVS
#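 Multi-concentration screen (max 110 uM) measuring displacement of acetylated histone H3 peptide from BAZ2B by AlphaScreen, using 50 nM protein, 50 nM peptide and 10 ug/mL streptavidin donor plus Ni-chelate acceptor beads.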
# HP1b binding inh – HP1-beta chromodomain-methylated histone interaction inhibition. P83916. AlphaScreen HP1-beta / biotin-H3K9me3 peptide binding. Potency, µM (highest dose often 114 µM), for inactives: at the highest dose activity change, negative = inhibition, hits mostly inhibitors. actives 0.56% (n = 390,000); further: nearly all actives have a fitted effect of over 70% in size
#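 Compound inhibition of the preformed complex between 50 nM HP1-beta and 50 nM biotinylated H3K9me3 peptide was read by AlphaScreen. Buffer was PBS pH 7.4 with 0.01% Tween-20. Incubations ran 30 min at room temperature, with 10 ug/mL donor/acceptor beads.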
# JMJD2A Tudor inh – blocks the human JMJD2A Tudor domain. O75164. AlphaScreen JMJD2A-Tudor / H3K4me3 peptide binding. Potency, µM (series often up to 114 µM), for the others: at the top dose activity change, negative = inhibition, actives largely listed as inhibitors. actives 4.4% (n = 390,000); further: on the % scale 0 is the no-effect control and ±100 the full control effect; nearly all actives have a fitted effect of over 50% in size
# Numbers without * were called inactive; ? = inconclusive; / = no result shown; [ ] = remark or other dose. The call rests on the fitted dose curve; in most records, active means well fitted curve in the direction sought with a large enough effect; inconclusive means small, poorly fitted or top-dose-only effect, or another doubt; inactive means no such curve, though single readings can be large; an effect the other way counts as inactive or inconclusive. Potency means the concentration at half of the fitted maximal effect.
SMILES,G9a block,Sfp inh,12-LOX inh,BAZ2B inh,HP1b binding inh,JMJD2A Tudor inh
CCOC(=O)CC(C)(C)/C(C)=N/Nc1ccc([N+](=O)[O-])cc1[N+](=O)[O-],8.91µM*,1.2%,-18.2%,7.08µM*,14.1µM*,?
O=C(CCC1CCN(S(=O)(=O)c2ccc(F)cc2)CC1)NCc1nc2ccccc2[nH]1,/,/,27.3%,/,/,/
CCn1cc(C(=O)NCc2ccco2)c(=O)c2cc(F)c(N3CCN(C(=O)c4ccco4)CC3)cc21,14.1µM*,?,36.3%,56.2µM*,24.1%,-30.1%
CC(Sc1cc(C(N)=O)c2ccccc2n1)c1nc(C(C)(C)C)no1 (stereo not drawn),/,/,-0.9%,/,/,/
Cc1ccc(Cn2c(CCCOc3ccc(Cl)cc3Cl)n[nH]c2=S)cc1,/,/,15.8µM*,/,/,/
O=C(Cn1nc(C(F)F)cc1C(F)F)NNC(=S)Nc1ccc([N+](=O)[O-])cc1,20µM*,7.5%,?,-29.8%,-14.5%,?
CCCC(Oc1ccc(Br)cc1)c1nc2c3cc(OC)c(OC)cc3nc(=S)n2[nH]1 (stereo not drawn),-30.4%,25.9%,?,8.9%,25.4%,-25.5%
CCOc1ccc(S(=O)(=O)N2CCCCC2)cc1NC(=O)Cc1cccs1,15.8µM*,/,-20.0%,2.3%,9.7%,-17.1%
COc1ccc(C)cc1Nc1n[n+](-c2ccccc2)c(-c2ccc(SC)cc2)s1,44.7µM*,?,?,56.2µM*,-6.5%,?
NC1(C(=O)O)CCCCC1c1ccccc1 (stereo not drawn),/,/,-16.3%,/,-2.3%,1.41µM*
O=C(NNC(=S)NC(=O)c1ccccc1)c1cccnc1,22.4µM*,-21.6%,-9.1%,-1.9%,16.8%,-18.2%
COc1ccc(C(=O)N2C[C@@H](CO)[C@H](c3nc(C)no3)C2)cc1F,/,/,43.1%,/,/,/
O=C(COc1cccc2cccnc12)N/N=C/c1cccn1-c1ccc(F)cc1,35.5µM*,-23.7%,8.6%,28.2µM*,?,20µM*
Nc1c(N(Cc2ccco2)C(=O)c2ccc(Cl)cc2)c(=O)[nH]c(=O)n1Cc1ccccc1,7.4%[12.7 µM],/,143.6%,3.3%,34.6%,-4.5%
CCN(C(=O)COC(=O)CSc1ccc([N+](=O)[O-])cc1)C1CCS(=O)(=O)C1 (stereo not drawn),17.9%,14.0%,12.3%,-4.6%,50.1µM*,35.5µM*
COc1ccc(-c2ccc(SCC(=O)Nc3nnc(C)s3)nn2)cc1,8.6%,0.1%,-11.3%,-16.2%,38.5%,1.4%
CC1CCN(CCOCCOc2ccc(Br)cc2Cl)CC1,8.91µM*,6.8%,?,?,?,2.82µM*
CCOC(=O)C(C(=O)OCC)C(C)(C)/C(C)=N\Nc1ccc([N+](=O)[O-])cc1[N+](=O)[O-],?,-16.0%,4.3%,10µM*,35.5µM*,31.6µM*
CCOc1ccc(NC(=O)C2CCN(C(=O)N3CC(C)Oc4ccc(Cl)cc43)CC2)cc1 (stereo not drawn),?,/,0.0%,79.4µM*,-10.2%,?
CCOc1ccc(-c2cc(=O)c3ccc(NC(=O)c4ccccc4Cl)cc3o2)cc1,/,/,23.7%,/,/,/
CCN1CCN(c2ccc(NC(=O)c3ccccc3OC)cc2Cl)CC1,/,/,-44.5%,/,/,/
CCCCCCNC(=O)Cc1csc2nc(C)c(-c3cc(C)n(-c4ccccc4OC)n3)c(=O)n12,/,/,62.9%,/,/,/
